# Screens as filed in PubChem.
# A selection: hits, their analogues and other compounds. The true share with any hit is near 2.8%.
# Rev-erbA mod = modulators of Rev-erb alpha DNA binding, primary screen, biochemical, FITC-DNA, fluorescence polarization, uHTS. 370,000 tested, 0.79% active. Rev-erbα–FITC-DNA binding, 90 min. activity, % at 10 µM. Nuclear receptor subfamily 1 group D member 1 (Homo sapiens), P20393;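 active = activity above about 14%, limit read from the data; passing the limit was not always enough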;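 also: 0% = DMSO wells with 35 nM protein and 100% = DMSO wells with 750 nM protein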
# PP5 primary = PP5 phosphatase inhibitors, primary screen, biochemical, fluorescence; purified PP5c, OMFP substrate fluorescence; inhibition, % at 6.7 µM; 320,000 tested, 0.18% active;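 active = inhibition above the campaign's mean inhibition across all tested compounds plus 3 SD, cut at about 9.5% in these data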;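 also: 0% = DMSO only and 100% = 100 µM cantharidin control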
# JMJD2C inh = inhibitors of GASC-1 histone demethylase, primary screen, biochemical, fluorescence, DELFIA europium | Lysine-specific demethylase 4C (Homo sapiens), Q9H3R0 | GST-JMJD2C(1-420) H3K9me3 demethylation | inhibition, % at 2.35 µM | 330,000 tested, 0.069% active | AID 2099, 2009;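 active = more than half of a compound's replicate wells show inhibition beyond 50%, single wells judged on their own value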;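 also: signal counts dimethyl H3K9 product captured on neutravidin plate; 0% = median of DMSO wells and 100% = 0.3 times that DMSO median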
# Target sequence (Q9H3R0 1-420 limits assumed): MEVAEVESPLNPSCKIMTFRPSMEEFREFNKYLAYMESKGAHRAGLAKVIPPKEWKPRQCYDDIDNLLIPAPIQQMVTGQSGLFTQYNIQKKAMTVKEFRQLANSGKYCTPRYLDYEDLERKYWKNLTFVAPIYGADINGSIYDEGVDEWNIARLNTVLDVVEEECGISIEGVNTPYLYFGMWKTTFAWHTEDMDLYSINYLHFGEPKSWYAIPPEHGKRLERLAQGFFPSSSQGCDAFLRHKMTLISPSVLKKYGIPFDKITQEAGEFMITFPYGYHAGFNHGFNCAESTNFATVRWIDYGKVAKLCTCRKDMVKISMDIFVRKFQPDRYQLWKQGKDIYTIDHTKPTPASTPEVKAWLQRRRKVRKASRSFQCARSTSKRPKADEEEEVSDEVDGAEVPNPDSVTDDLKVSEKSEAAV
# proKLK7 act = proKLK7 zymogen activators, primary screen, biochemical, fluorescence intensity; Kallikrein-7 (Homo sapiens), P49862; purified proKLK7, EDANS-DABCYL substrate fluorescence; 100% is mature enzyme control, 0% vehicle; activation, % at 7 µM; 370,000 tested, 0.9% active; AID 652039, 2013;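 active = activation above the mean of all tested compounds plus 3 SD, computed per campaign excluding outliers beyond control limits, cut at about 13% in these data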
# PG9 Ab binder = binders of HIV-1 gp120 antibody PG9, primary screen, biochemical, TR-FRET. inhibition, % at 6.7 µM. 360,000 tested, 0.43% active. TR-FRET gp120-PG9 antibody binding. HIV-1 gp120 / PG9 antibody interaction; in the data active = inhibition above about 8.5%
# PP1 counter = PP1-alpha phosphatase inhibitors, primary screen, counter-screen for PP5 inhibitor project, biochemical, fluorescence, OMFP substrate, single point; Serine/threonine-protein phosphatase PP1-alpha catalytic subunit (Homo sapiens), P62136; purified PP1alpha; inhibition, % at 6.7 µM; 320,000 tested, 0.9% active; AID 2235, 2010;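 active = inhibition above the mean inhibition of all tested compounds plus 3 SD, computed separately for each screening campaign, cut at about 15% in these data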
# Starred values were filed as active, the others as inactive; · = no result given; ! = repeats disagree.
SMILES,Rev-erbA mod,PP5 primary,JMJD2C inh,proKLK7 act,PG9 Ab binder,PP1 counter
Cc1ccccc1CN1CCCCC(NC(=O)C2CCCC2)C1=O (stereo not drawn),2,·,·,1,·,·
Cc1nn(-c2ccccc2)c(C)c1/C=N/NC(=O)CSc1nnc(SCc2cccc3ccccc23)s1,0,2,50,0,-2,16*
CCN(CC)c1ccc(NC(=O)c2ccc3c(c2)c(C)c(C)n3C)cc1,4,3,6,-6,-4,17*
O=C(CCCn1nnnc1CN1CCOCC1)N1CCN(c2ccccc2F)CC1,-4,0,1,0,-1,15*
CC(O)CNc1nc2ccccc2n1CC(=O)NC12CC3CC(CC(C3)C1)C2 (stereo not drawn),2,0,51*,1,2,-6
CC(C)c1cc(C(C)C)c(S(=O)(=O)N2c3ccccc3[C@]3(Br)C[C@H]4C(=O)N[C@@H](Cc5ccccc5)C(=O)N4[C@H]23)c(C(C)C)c1,·,·,20,·,·,·
O=C(CSc1nc2sc3c(c2c(=O)n1-c1ccc(Cl)cc1)CCCC3)c1ccccc1Cl,-1,·,·,0,·,·
Cn1c(N)c(C(=O)NCc2ccccc2)sc1=S,-6,0,25,0,-3,-2
Cc1ccc(OCC(=O)NNC(=O)C2CCN(c3ncnc4sc(C)c(C)c34)CC2)cc1,-2,3,-4,0,-1,-5
CCC(C(=O)NC1CCCC1)N(C(=O)c1snc(C(N)=O)c1N)c1ccc(OC)c(OC)c1 (stereo not drawn),-7,-1,-5,1,0,-2
Cc1cc(OC(C)C(=O)NCC2CCC(C(=O)O)CC2)c2c(C)c(Cc3ccccc3)c(=O)oc2c1 (stereo not drawn),-4,7,50,-2,-2,1
CC(/C=C1\SC(=S)N(NS(=O)(=O)c2ccc(C)cc2)C1=O)=C\c1ccccc1,-7,-5,-15,0,-2,16*
Cc1ccc(C)c(N(C(=O)c2csnn2)C(C(=O)NC2CCCC2)c2cccnc2)c1 (stereo not drawn),-1,3,71*,0,0,2
Nc1nc(-c2ccccn2)nc(N)c1Cc1ccccc1F,2,4,15,-1,-1,14
CC1(C)S[C@@H]2[C@H](NC(=O)[C@H](C(=O)O)c3cccs3)C(=O)N2[C@H]1C(=O)O,9,·,·,·,·,·
C/C=C/c1ccccc1OCCCN1CCC(C(O)(c2ccccc2)c2ccccc2)CC1,7,·,·,0,·,·
Cc1cc(C)c(Nc2cc(S(=O)(=O)O)c(N)c3c2C(=O)c2ccccc2C3=O)c(C)c1,-10,8,17,0,-34,25*
CC1(C)Cc2nc3sc4c(=O)n(CC(=O)NCc5ccccc5)cnc4c3cc2CO1,18,1,·,0,50*,-5
COC(=O)c1cc2c(c3c4cc(F)ccc4n(S(=O)(=O)c4ccccc4)c13)C(=O)N(C)C2,1,·,·,0,0,·
CN(C)c1ccc(N(C)C)c(C(O)(c2ccccc2)c2ccccc2)c1,1,·,·,0,-1,·
COCc1nnc(NC(=O)c2ccc(S(=O)(=O)N3CCCc4ccccc43)cc2)o1,-1,1,2,0,1,17*
C[C@H](CO)N1C[C@H](C)[C@@H](CN(C)S(=O)(=O)c2cccs2)Oc2c(NC(=O)CCC(F)(F)F)cccc2C1=O,-5,·,52*,0,-1,·
C/C(CC(=O)Nc1ccc(OCc2ccccc2)cc1)=N\NC(=O)C(=O)Nc1ccccc1C,-5,0,5,-1,0,16*
C[n+]1ccc(/C=C/c2ccc(Br)cc2)cc1,1,0,-5,0,-1,-2
Cc1ccc(Nc2nnc(SCC(=O)c3ccc(Br)s3)s2)c(C)c1,1,3,14,0,-3,17*
SMILES,Rev-erbA mod,PP5 primary,JMJD2C inh,proKLK7 act,PG9 Ab binder,PP1 counter
COc1ccc(CCC(=O)NNC(=O)Nc2cccc(Cl)c2)cc1,-2,·,-2,0,1,·
COc1ccc(CC(=O)Nc2ccc(-c3nc4cc(C)ccc4o3)c(O)c2)cc1OC,-27,2,-3,-3,2,16*
O=c1[nH]c(C2CCN(S(=O)(=O)c3ccccc3C(F)(F)F)CC2)nc2c1nnn2Cc1cccc(F)c1,-5,1,-15,0,-2,16*
CCOC(=O)c1c(NC(=S)Nc2ccccc2)sc2c1CCN(CC)C2,6,-1,0,75*,1,3
NC(=O)NC(=O)CSc1nnc(-c2ccco2)n1Cc1ccccc1,2,0,50*,0,0,-1
O=C(CCN1C(=O)/C(=C/c2ccccc2Cl)SC1=S)Nc1cccnc1,9,5,-8,0,-2,15*
O=[N+]([O-])c1cc(-c2cnc3ccccc3n2)ccc1Oc1ccc(F)cc1,3,-1,62*,0,-3,1
COc1cccc(NC(=O)Nc2nc(SC(C)(C)C)ns2)c1,4,5,7,1,0,17*
COc1cccc(C(=O)Nc2ccc3c(c2)C(=O)c2ccccc2C3=O)c1,-26,2,0,0,-2,33*
O=C(CSc1nnc(SCc2ccccc2)s1)N/N=C/C=C/c1ccccc1[N+](=O)[O-],1,5,-18,1,1,16*
CCCCC1C2C(=O)N(c3ccccc3)C(=O)C2ON1c1ccccc1 (stereo not drawn),-1,1,-4,1,0,-4
CC(C)CN=c1cc(-c2ccccc2)oc2ccc(Cl)cc12,-1,2,3,0,1,17*
O=C(Oc1cc2oc(=O)cc(-c3ccccc3)c2cc1Cl)C1CCCCC1,-12,2,5,37*,0,-1
COC(=O)c1ccc(CSc2nnc(NC(=O)C3CC(=O)N(c4ccc5c(c4)OCCO5)C3)s2)cc1 (stereo not drawn),-2,3,11,0,0,15*
C=CCN1C(C(=O)OC)CN(Cc2cn(CCC3OCCO3)nn2)CCS1(=O)=O (stereo not drawn),0,·,·,1,·,·
COCCNC(=O)c1c(N)n(-c2ccccc2)c2nc3ccccc3nc12,-5,0,-15,-32,-1,9
O=c1oc2ccccc2cc1-c1ccccc1,-5,1,4,0,-4,-1
O=C(O)CSc1cc(C(=O)c2cc(F)ccc2O)cn2c(=O)c3c(-c4ccccc4)csc3nc12,-5,5,-2,6,-1,17*
Cc1ccc(N/C(N)=N/c2nc(CSc3nnc(N)s3)cc(=O)[nH]2)cc1,-6,1,-7,0,0,-1
